This is part of a sample that, as a whole, favours compounds with a hit. Of some 83,000 tested, about 20% had one in any assay.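 Note: values are percent growth. 100 is the growth of untreated cells, values between 100 and 0 indicate rising inhibition; between -100 and 0 indicates cell death.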 Calls of active or inactive are those of the source.
System: SK-OV-3 ovarian
Assay: NCI-60 one-dose screen, 48 h (100 = growth as untreated, 0 = no growth, -100 = all killed)
Conditions: 10 µM unless noted
Experimental: Growth inhibition of the SK-OV-3 human tumor cell line is measured as a screen for anti-cancer activity. Cells are grown in 96 well plates and exposed to the test compound for 48 hours. Compounds are tested at a single concentration, which is 10^-5 M for most compounds. The reported endpoint is percent growth (GI% or GIPRCNT), where numbers from 0 - 100% represent growth inhibition, and numbers from -100% - 0 represent cell death. For example, a value of 40 represents 60% growth inhibition. A value of 0 means no net growth occurred over the course of the experiment. A value of -40 indicates 40% of cells at the beginning of the experiment died by the end of the experiment. A value of -100 means all cells are dead at the end of the experiment.
NCI-60 Human Tumor Cell Lines Screen was performed using the standard one-dose NCI protocol, which is described in more detail at https://dtp.cancer.gov/discovery_development/nci-60/default.htm.
Compounds with GIPRCNT values below 10 were considered active. Activity score was based on GIPRCNT using the following formula: […]
Score is 0 for GIPRCNT values of 100 or above, 50 for GIPRCNT values of 0, and 100 for GIPRCNT values of -100.

Row | Structure (SMILES) | growth
1 | Cc1cc(Nc2ccc(F)cc2)nc(N2CCN(c3ccnc4cc(Cl)ccc34)CC2)n1 | 46.8% (inactive)
2 | Cn1c2c(Cl)c(Cl)ccc2c2c(C#N)c[nH]c(=O)c21 | 107% (inactive)
3 | Cc1ccnc2c(OCc3ccccc3)cccc12 | 112% (inactive)
4 | Cc1csc(-c2ccc3c(c2)COC3(CCCN(C)C)c2ccc(F)cc2)c1 (stereo not given) | -22.4% (active)
5 | COc1ccc(/C=C(\C#N)c2cc3ccccc3n2C(C)=O)cc1 | 107% (inactive)
6 | Clc1cc(Cl)cc(Nc2ccc3c(OCCCN4CCOCC4)cccc3n2)c1 | 75.8% (inactive)
7 | O=C1c2cccc3cccc(c23)C(=O)N1CC#Cc1ccc2c3c(cccc13)C(=O)N(CCO)C2=O | 92.4% (inactive)
8 | O=C(/C=C/c1cccc2ccccc12)Nc1ncc(Cc2ccccc2)s1 | 20.9% (inactive)
9 | CC(=O)OC(C)COc1ccc(-c2ccccc2)cc1 (stereo not given) | 109% (inactive)
10 | NCCn1cc(-c2nc(-c3c[nH]c4ncccc34)cs2)c2ccccc21 | 82.2% (inactive)
11 | Nc1c(C(=O)Nc2c(Cl)cccc2Cl)sc2nc3c(cc12)CCCC3 | 83.3% (inactive)
12 | Cc1cccc(C)c1NCc1nc(-c2ccccc2)n[nH]1 | 93.7% (inactive)
13 | CCCC1CCCCN1C(=O)OCC(C)C (stereo not given) | 110% (inactive)
14 | Nc1ccccc1NC(=O)c1ccc(CN2CCC/C(=C\c3ccccn3)C2=O)cc1 | 48.2% (inactive)
15 | O=C1CN(c2ccccc2)C(=O)C1C(=O)Nc1ccc(Cl)c(Cl)c1 (stereo not given) | 20.3% [100 µM] (inactive)
16 | Cn1cc(-c2csc(-c3cn(CCNC(=O)OC(C)(C)C)c4ccccc34)n2)c2cccnc21 | 94.9% (inactive)
17 | CCCCC[C@H]1C/C=C2/C(=O)C(Cl)=C[C@@H]2C/C=C\CCCC(=O)O[C@@H](CCCCC)C/C=C2/C(=O)C(Cl)=C[C@@H]2C/C=C\CCCC(=O)O1 | -21.4% (active)
18 | Nc1c(C(=O)Nc2cccc(Cl)c2)sc2ncc(Cl)cc12 | 81% (inactive)
19 | N#C/C(=C\c1ccc(-c2ccc(Br)cc2)o1)c1nc(-c2ccco2)cs1 | 91% (inactive)
20 | NC(Cc1ccc(O)cc1)C(=O)N/N=C/c1ccccc1O (stereo not given) | 113% (inactive)

Row | Structure (SMILES) | growth
21 | COc1ccc2c(c1)C(Br)=C(CCO)C2c1ccccc1 (stereo not given) | 78.1% (inactive)
22 | O=C1CCCC=CC[C@H]2C=C(Cl)C(=O)C2=CC[C@H](CCCCC(F)(F)F)OC(=O)CCCC=CC[C@H]2C=C(Cl)C(=O)C2=CC[C@H](CCCCC(F)(F)F)OC(=O)CCCC=CC[C@H]2C=C(Cl)C(=O)C2=CC[C@H](CCCCC(F)(F)F)O1 | 119% [6.25 µM] (inactive)
23 | COc1ccc2[nH]c(-c3ccc(Cl)cc3)cc(=O)c2c1 | 99.6% (inactive)
24 | Cc1ccc(Sc2sc(-c3ccccc3)nc2[P+](c2ccccc2)(c2ccccc2)c2ccccc2)cc1 | -22.5% (active)
25 | C=C(C)[C@@H]1CC[C@]2(CN)CC[C@]3(C)[C@H](CC[C@@H]4[C@@](C)(CCCN)[C@H](C(=C)C)CC[C@]43C)[C@@H]12 | 107% (inactive)
26 | COC(=O)[C@]12CC[C@@H](C)[C@H](C)[C@@H]1C1=CC[C@@H]3[C@@]4(C)C[C@@H](OC(C)=O)[C@H](OC(C)=O)[C@@](C)(COC(C)=O)[C@@H]4[C@H](O)C[C@@]3(C)[C@]1(C)CC2 | 2.45% (active)
27 | c1ccc(CN2C(c3ccccc3)=Nc3ccccc3C2c2c[nH]c3ccccc23)cc1 (stereo not given) | 71.6% (inactive)
28 | COC(=O)[C@]12CC[C@@H](C)[C@H](C)[C@@H]1C1=CC[C@@H]3[C@@]4(C)C[C@@H](OC(C)=O)[C@H](O)[C@@](C)(CO)[C@@H]4[C@H](O)C[C@@]3(C)[C@]1(C)CC2 | -95.4% (active)
29 | O=Cc1nc2ccccc2[nH]1 | 94.2% (inactive)
30 | Cc1cc(C)n(Cc2cc(C(C)(C)C)cc(C(C)(C)C)c2)c(=O)c1C#N | 87% (inactive)
31 | COc1ccc2nc(-c3c(-c4ccccc4)nc4ncccn34)[nH]c2c1 | 109% (inactive)
32 | COc1ccc(-c2cc(/C=C/C(=O)c3ccc(N)cc3)[nH]n2)cc1 | -8.64% (active)
33 | CCNCCCn1c2c(c3ccc([N+](=O)[O-])cc3c1=O)C(=O)c1cc(OC)cnc1-2 | -25.3% (active)
34 | COC(=O)c1cc(=O)nc(N/N=C/c2ccc(C)cc2)s1 | 110% (inactive)
35 | CCCCCCCC(=O)SCC/C=C/[C@@H]1CC(=O)NCc2cccc(n2)CN(Cc2ccc3ccccc3c2)CC(=O)N[C@@H](C(C)C)C(=O)O1 | 24.5% (inactive)
36 | COC(=O)[C@]12CC[C@@H](C)[C@H](C)[C@@H]1C1=CC[C@@H]3[C@@]4(C)C(c5ncon5)=C[C@@](C)(CO)C4=CC[C@@]3(C)[C@]1(C)CC2 | 68.9% (inactive)
37 | COc1ccc(C2NC(=O)Nc3ccccc32)c(OC)c1 (stereo not given) | 95.3% (inactive)
38 | CC(Cc1ccco1)C(=O)NC(N)=O (stereo not given) | 120% (inactive)
39 | CC(=O)O[C@H]1CC[C@]2(C)[C@H]3C(=O)C=C4[C@@H]5C[C@](C)(C(=O)N6CCCNCC6)CC[C@]5(C)CC[C@@]4(C)[C@]3(C)CC[C@H]2C1(C)C | 70.6% (inactive)
40 | Oc1cc(/C=C/c2nc(N3CCOCC3)c3cc(Cl)c(Cl)cc3n2)cc(O)c1O | 105% (inactive)

Source: PubChem BioAssay (NCI)
